TrxR1 substrate: substrates of rat thioredoxin reductase 1; O89049; AID 588456; Potency, µM (doses to about 114 µM), without a hit: top-dose activity change, negative = substrate turnover; 390,000 compounds, 0.01% hits; purified TrxR1 substrate turnover, NADPH consumption readout; further: nearly all actives have a fitted effect of over 50% in size
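Rat TrxR1, dispensed at 90 nM, was prereduced with 400 uM NADPH (final) for 5 min at ~22 deg C, then incubated with compound 15 min before 400 uM selenite. A first-read NADPH fluorescence drop versus no-compound background flagged substrates.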
GLS inhibitor: inhibitors of human glutaminase (GLS); GLS enzymatic activity, qHTS titration; Potency, µM (doses to about 45.5 µM), for the others: top-dose activity change, negative = inhibition, actives largely listed as inhibitors; 410,000 compounds, 0.21% hits; AID 624170
Target sequence (O94925 whole entry, looked up): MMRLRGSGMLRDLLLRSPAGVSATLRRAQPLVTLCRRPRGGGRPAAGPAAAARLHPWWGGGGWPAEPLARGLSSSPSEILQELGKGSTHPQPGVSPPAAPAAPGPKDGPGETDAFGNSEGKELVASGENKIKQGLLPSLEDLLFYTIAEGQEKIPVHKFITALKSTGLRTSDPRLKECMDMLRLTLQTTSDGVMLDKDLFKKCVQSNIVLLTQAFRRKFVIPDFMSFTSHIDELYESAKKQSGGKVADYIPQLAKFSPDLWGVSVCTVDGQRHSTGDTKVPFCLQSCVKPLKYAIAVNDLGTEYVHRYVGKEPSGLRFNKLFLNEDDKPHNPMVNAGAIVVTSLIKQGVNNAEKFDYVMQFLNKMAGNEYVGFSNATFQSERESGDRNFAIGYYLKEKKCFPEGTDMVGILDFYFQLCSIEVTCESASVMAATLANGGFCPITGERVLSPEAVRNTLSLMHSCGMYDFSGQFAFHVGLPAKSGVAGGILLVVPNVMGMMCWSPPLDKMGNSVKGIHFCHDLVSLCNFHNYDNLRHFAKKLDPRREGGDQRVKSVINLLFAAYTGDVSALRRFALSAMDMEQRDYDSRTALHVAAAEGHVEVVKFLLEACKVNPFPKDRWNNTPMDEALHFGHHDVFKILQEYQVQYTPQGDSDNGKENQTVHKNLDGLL
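Two-point fluorescence kinetic (t0, 30 min RT) for hKGA; glutamate detected via glutamate oxidase–HRP–Amplex Red. Substrate: 1 mM L-glutamine solution; buffer 45 mM KH2PO4, pH 8.2.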
mIDH1 inhibitor: human IDH1 R132H inhibition; IDH1-R132H enzyme, NADPH consumption, diaphorase/resazurin fluorescence; O75874; 390,000 compounds, 0.093% hits; AID 602179; Potency, µM (series often up to 76.6 µM), for inactives: at the highest dose activity change, negative = inhibition, hits mostly inhibitors; further: nearly all actives have a fitted effect of over 65% in size
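IDH1-R132H (0.5 ug/mL) preincubated 30 min with compound, then NADPH (0.016 mM) and alpha-KG (2 mM) added; 80 min at RT, pH 7.5. Remaining NADPH coupled via diaphorase/resazurin to fluorescence (540/590 nm); concentration-response curves normalized to no-enzyme control.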
rTrxR1 inhibitor: blocks rat thioredoxin reductase 1. 390,000 compounds, 1% hits. Potency, µM (top dose mostly 114 µM), for inactives: top-dose activity change, negative = inhibition, actives largely listed as inhibitors. recombinant rTrxR1, NADPH fluorescence consumption, selenite substrate. O89049; further: nearly all actives have a fitted effect of over 65% in size
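Rat TrxR1 (90 nM in the dispensed reagent) was pre-reduced with 400 uM NADPH for 5 min at room temperature, then incubated with compound for 15 min. After 400 uM selenite was added, NADPH fluorescence (Ex 340/Em 450 nm) was followed for 8 min.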
* hit, by the source's call; ? = inconclusive; / = no result given; [ ] = remark or other dose. Hits are enriched below; roughly 1.2% of the tested compounds scored in any of these assays. The call rests on the fitted dose curve; in most records, active means well fitted curve in the direction sought with a large enough effect; inconclusive means small, poorly fitted or top-dose-only effect, or another doubt; inactive means no such curve, though single readings can be large; an effect the other way counts as inactive or inconclusive. On the % scale 0 is the no-effect control and ±100 the full control effect; potency means the concentration at half of the fitted maximal effect.

SMILES	TrxR1 substrate	GLS inhibitor	mIDH1 inhibitor	rTrxR1 inhibitor
O/C(=C\c1nc2ccccc2[nH]1)c1cccs1	4.3%	18.0%	-15.1%	44.7µM*
CNC(=O)c1nnsc1S(=O)c1ccc(Cl)cc1 (stereo not drawn)	4.9%[57.1 µM]	0.0%	12.5%	0.355µM*
Cc1ccc2cc(CCl)c(Cl)nc2c1	0.5%	-7.2%	8.8%	44.7µM*
CCc1cc2cc3c(cc2nc1SCC(=O)N1CCN(C(=O)c2ccco2)CC1)OCO3	6.0%[57.1 µM]	-2.2%	7.9%	2.1%[57.1 µM]
CCN(Cc1ccccc1)c1ccc(/C=C/c2nccc3ccccc23)cc1	-2.1%	/	/	11.5%[0.0914 µM]
CCOc1ccc(Sc2cc(C(=O)NCc3ccccc3Cl)c3ccccc3n2)cc1	1.2%[57.1 µM]	-6.7%	-16.6%	21.2%[57.1 µM]
C=CCC1NS(=O)(=O)OCC1NC(=O)OCC(Cl)(Cl)Cl (stereo not drawn)	3.2%[57.1 µM]	1.2%	-11.0%	10.1%[57.1 µM]
Cc1ccc(S(=O)(=O)c2c(N)n(Cc3ccco3)c3nc4ccccc4nc23)cc1C	71.1%	-7.5%	-3.7%	11.2µM*
COc1ccc(-c2cc(C(F)(F)F)n3nc(C(=O)Nc4cccc(Cl)c4Cl)cc3n2)cc1OC	4.3%	10.6%	-2.3%	21.8%
CCc1ccc(-c2nc(CS(=O)CC(=O)NCc3ccc(F)cc3)c(C)o2)cc1 (stereo not drawn)	1.8%[57.1 µM]	4.8%	41.0%	13.7%[57.1 µM]
COc1cc2cc(CNc3ccccc3)c(=O)n(CC(=O)Nc3cc(C)cc(C)c3)c2cc1OC	1.2%	?	13.0%	-11.9%
CCCC(=O)NC1=C(Cl)C(=O)c2ccccc2C1=O	1.5%[11.4 µM]	?	22.1%	0.398µM*
COc1ccc(CCN2C(=O)c3[nH]nc(-c4ccccc4O)c3C2c2ccc(O)c(OC)c2)cc1 (stereo not drawn)	2.9%	5.2%	-6.6%	16.6%
O=C(CCNc1ccc(F)cc1)c1ccco1	-4.5%	9.3%	1.5%	11.2µM*
CC(=O)Nc1ccc2sn(-c3ccccc3)c(=O)c2c1	/	6.31µM*	2.1%	/
CCN(CC)c1ccc(NC(=O)c2ccccn2)cc1S(=O)(=O)Nc1ccccc1OC	-4.5%	-4.9%	10.3%	-9.9%
CCOC(=O)COc1ccc(C)cc1C(=O)c1ccn2nc(-c3ccc(C)cc3)cc2n1	11.3%	10.9%	-7.8%	17.6%
O=C1/C(=C/c2ccco2)N=C(N2CCCCC2)N1c1ccccc1	-12.5%	10.6%	2.3%	70.8µM*
COC(=O)c1ccc(C2C(C#N)=C(N)Oc3cc(O)ccc32)cc1 (stereo not drawn)	-3.2%	3.3%	-4.2%	17.8µM*
CCOCCC(=O)Nc1ccc2c(c1)c(=O)n(C)n2C/C=C/c1ccccc1	/	-0.1%	/	/
CCCS(=O)(=O)c1ncc(Cl)c(C(=O)Nc2sc3c(c2C(=O)NCC)CCCC3)n1	1.8%	/	/	?
COc1ccc2nc(Sc3c([N+](=O)[O-])nc(C)n3Cc3ccccc3)[nH]c2c1	-11.6%	-0.6%	4.5%	7.08µM*
Cc1ccnc(NC(c2cccnc2)c2ccc3cccnc3c2O)c1 (stereo not drawn)	5.5%	0.0%	-2.0%	3.55µM*
Fc1ccc(C2=CC(c3ccc(Br)o3)n3ncnc3N2)cc1 (stereo not drawn)	29.1%	18.9%	2.9%	7.94µM*
CSCCC(NS(=O)(=O)c1ccc2c(c1)oc(=O)n2C)C(=O)NCCc1ccc(C)cc1 (stereo not drawn)	-0.4%[57.1 µM]	-0.1%	2.2%	15.1%[57.1 µM]
SMILES	TrxR1 substrate	GLS inhibitor	mIDH1 inhibitor	rTrxR1 inhibitor
O=C(/C=C/c1ccco1)Nc1cccc(C(=O)Nc2ccccc2C(=O)O)c1	-7.9%	?	13.2%	11.2µM*
COc1ccc(OC)c(CCNC(=O)CN2C(=O)COc3ccc(S(=O)(=O)N4CCC(C)CC4)cc32)c1	0.7%	6.2%	7.6%	1.6%
COC(=O)c1cc(C)nc2c1C(=O)C(=O)C=C2N1CCOCC1	35.5µM*	-3.7%	25.5%	-13.1%
CCc1oc2ccccc2c1C(=O)CCN1CCCCC1	3.5%	10.5%	-0.2%	0.112µM*
O=C1OC(OC(=O)c2cccnc2Nc2cccc(C(F)(F)F)c2)c2ccccc21 (stereo not drawn)	/	0.1%	/	/
c1ccc(CN2CCN(C(c3ccccc3)c3ccccc3)CC2)cc1	-6.0%[57.1 µM]	1.2%	2.7%	-4.7%[57.1 µM]
CCc1ccc(NC(=O)Cn2c(=O)c(CNc3ccccc3)cc3cc(OC)c(OC)cc32)cc1	12.8%	15.8µM*	-2.0%	32.8%
Cc1ccc(NC(=O)c2cc(N3C(=O)C=CC3=O)ccc2N2CCOCC2)cc1	4.9%[57.1 µM]	?	4.3%	0.891µM*
Cc1nn(CC(=O)NCc2ccc(N(C)C)cc2)c(=O)c2nn(-c3ccccc3)c(C)c12	4.6%	58.9%	1.2%	30.4%
COc1ccccc1NC(c1cccnc1)c1ccc2cccnc2c1O (stereo not drawn)	-6.2%	26.3%	2.4%	0.708µM*
N#Cc1ccc2sn(-c3ccccc3)c(=O)c2c1	/	6.31µM*	-1.9%	/
O=S(=O)(NCC(c1ccc2c(c1)OCO2)N1CCOCC1)c1ccc(Br)cc1 (stereo not drawn)	4.2%[57.1 µM]	-1.5%	-1.9%	5.0%[57.1 µM]
COc1ccc(/C=C2/C(=O)ON=C2c2ccccc2)cc1OC	7.5%	31.7%	-2.3%	31.6µM*
O=C(Nc1cccc2cccnc12)c1c(Cl)cc(Cl)cc1Cl	1.0%	/	/	19.2%
O=C(NCCNC(=O)c1ccccn1)c1ccc(Cl)cc1	8.2%[57.1 µM]	-18.9%	5.7%	23.6%[0.0914 µM]
O=C(Nc1cc(Cl)ccc1Cl)N1CCCC1	-6.5%	?	0.0%	-8.5%
Cc1ccccc1CNC(=O)c1ccccc1N(C)S(=O)(=O)c1ccccc1	1.8%[57.1 µM]	2.6%	3.9%	-3.3%[57.1 µM]
CS(=O)(=O)Nc1ccc(-c2nc3ccccc3s2)cc1	582.5%	7.3%	/	79.4µM*
CC(C)OCCCn1c(=O)c2ccccc2n2c(CCC(=O)N3CCN(c4ccccn4)CC3)nnc12	17.2%[57.1 µM]	3.6%	-1.7%	20.2%[57.1 µM]
CS(=O)(=O)N(Cc1cccc(CN(C(C(=O)O)c2ccccc2)S(C)(=O)=O)c1)C(C(=O)O)c1ccccc1 (stereo not drawn)	0.8%	-10.1%	3.3%	50.1µM*
O=C1C(Cl)=C(N2CCCCC2)C(=O)C(Cl)=C1c1cnc(N2CCCCC2)s1	-2.9%	7.4%	23.9%	1.78µM*
COC(=O)c1ccccc1NC(=O)c1ccc2c(c1)OCCO2	-9.7%	6.7%	4.9%	-7.8%
OCCN(CCO)c1ccc2ccccc2c1	144.2%	30.3%	-8.1%	?
COc1ccc(C(=O)Nc2c(O)ccc3ccccc23)cc1OC	5.4%[57.1 µM]	-28.8%	8.9%	-0.2%[57.1 µM]
CS(=O)(=O)OCC(O)C(O)COS(C)(=O)=O (stereo not drawn)	/	2.9%	/	/
NC(=O)COc1ccc(/C=C2\C(=O)ON=C2c2ccccc2)cc1	-8.3%	-1.4%	4.8%	28.2µM*
COc1cc(OC)nc(-n2ncc(Br)c(Br)c2=O)n1	5.6%	74.6%	2.4%	3.55µM*
CN1CCC2(CC1)N=C(c1ccc(F)cc1)C(=S)N2C(=O)c1ccccc1	0.5%	6.6%	0.8%	5.01µM*
O=C(O)c1ccccc1SC1CC(=O)N(C2CCCCC2)C1=O (stereo not drawn)	2.7%	-4.8%	-5.7%	79.4µM*

Screening results (PubChem)
